# Measurements reported in PubChem BioAssay (NCATS).
# Values joined by “and” are separate entries in the source; they are usually repeats but may differ in a detail not shown here. Equal entries are not always repeated. Records with an inconclusive call do not appear. A number with no mark means an inactive call. Calls follow the shape of the dose curve; as a rule, active = well fitted curve in either direction with a large enough effect (not every such curve was filed as active); inconclusive = small, poorly fitted or top-dose-only effect, or another doubt; inactive = flat fitted curve, though single readings scatter.
# Assay: Stat Signaling Pathway (AID 446)
# Settings: ME-180 SIE beta-lactamase reporter, IL-6 stimulated, 5 h; at 7.69 µM (top of the series)
# Procedure: NCGC Assay Overview: The IL-6/STAT signaling pathway was assayed in ME-180 cervical carcinoma cells by a beta-lactamase reporter gene controlled by a STAT Inducible Element (SIE). This reporter is induced by IL-6 at 40 pM AC50 and inhibited by the pan JAK inhibitor, 2-(1,1-Dimethylethyl)-9-fluoro-3,6-dihydro-7H-benz[h]-imidaz[4,5-f]isoquinolin-7-one, at approximately 10 nM AC50. Plated cells were incubated overnight and on the following day, stimulated with 40 pM IL-6 for 5 hrs. The assay was screened at the AC50 of IL-6 activation to identify both inhibitors and activators of IL-6/STAT signaling.
# NCGC Assay Protocol Summary: Cells were trypsinized, washed in assay medium (AM, OPTI MEM with 0.5% fetal bovine serum, 0.1 mM nonessential amino acids, 1 mM sodium pyruvate, 10mM HEPES pH 7.3, 100U/ml penicillin, and 100 ug/ml streptomycin) and suspended at 6 x 10e5/ml in AM. Approximately […] cells in 5 uL/well was dispensed into 1536 well plates and the cells were incubated overnight at 37 C. 23 nL of compound were delivered by a pin tool and 1 uL of IL-6 (40 pM final concentration in AM) was added. After centrifugation at 1000 rpm for less than a minute, plates were incubated at 37C for 5 hrs. One uL of detector mix (LiveBLAzerTM, Invitrogen) was added, the plates incubated at room temperature for 2.5 hrs, and fluorescence intensity at 460 and 530 nm emission was measured at 405 nm excitation by an Envision (Perkin Elmer) or Safire II (Tecan). Data were normalized by GeneData to the controls for AC90 stimulation (300 pM IL-6) and to AC90 inhibition (125 nM Jak inhibitor, 40 pM IL-6 in AM).
# % is scaled to controls: 0 for no effect and ±100 for the full control effect.
row,Structure (SMILES),"activity, negative = inhibition [%]"
1,Clc1ccccc1-c1nc(-c2ccncc2)no1,-6.11
2,O=C(O)CC[C@@H](C(=O)O)N1C(=O)c2ccccc2C1=O,3.89
3,CN1[C@@H]2CC[C@H]1CC(OC(c1ccccc1)c1ccccc1)C2 (stereo not given in full),0.0599
4,NCCSSCCN,-10

# Same assay, conditions: ME-180 SIE beta-lactamase reporter, IL-6 stimulated, 5 h; at 17.2 µM (top of the series)
row,Structure (SMILES),"activity, negative = inhibition"
1,Nc1nc(Cl)nc2c1ncn2[C@@H]1O[C@H](CO)[C@@H](O)[C@H]1O,24.3%
2,O=C(O)c1ccccc1Nc1cccc(C(F)(F)F)c1,-14.4% and -17.3%
3,OC[C@H]1O[C@@H](n2cnc3c(NC4CCCC4)ncnc32)[C@H](O)[C@@H]1O,15.8%
4,CNCC[C@H](Oc1ccc(C(F)(F)F)cc1)c1ccccc1,-1.77%
5,N#C/C(=C\c1ccc(O)c(O)c1)C(=O)NCCCc1ccccc1,-22.9%
6,CCCSc1ccc2nc(NC(=O)OC)[nH]c2c1,-7.64% and -2.74%
7,O=C(O)Cc1ccc(-c2ccccc2)cc1,-10.3% and 7.71%
8,CCOc1ccc2nc(S(N)(=O)=O)sc2c1,12.3%
9,O=c1[nH]c2ccccc2n1CCCN1CCN(C(c2ccccc2)c2ccccc2)CC1,-2.06%
10,Cc1c(Nc2ncccc2C(=O)O)cccc1C(F)(F)F,-19.6%

# Same assay, conditions: ME-180 (cervical carcinoma) SIE beta-lactamase reporter, IL-6 stimulated, 5 h; at 38 µM (top of the series)
row,Structure (SMILES),"activity, negative = inhibition"
1,CN1CCc2ccccc2Cc2[nH]c3ccccc3c2CC1,-13.2%
2,CCCN(CC1CC1)c1nc(C)nc(Nc2c(Cl)cc(Cl)cc2Cl)c1Cl,-12.8%
3,O=C(O)CC[C@@H](C(=O)O)N1C(=O)c2ccccc2C1=O,0.0495%
4,COc1cc2c(CCNC(C)=O)c[nH]c2cc1Cl,-15.8%
5,Cn1c(=O)c2[nH]c(-c3ccccc3)nc2n(C)c1=O,-0.0891%
6,N#C/C(=C\c1ccc(O)c(O)c1)C(=O)NCc1ccccc1,-18.4%
7,N[C@H](CCCP(=O)(O)O)C(=O)O,14.7%
8,CN1[C@@H]2CC[C@H]1CC(OC(c1ccccc1)c1ccccc1)C2 (stereo not given in full),-14.8%
9,CCCn1c(=O)c2[nH]c(-c3ccc(OCC(=O)NCCN)cc3)nc2n(CCC)c1=O,-14%
10,O=C(O)c1cc([N+](=O)[O-])ccc1NCCCc1ccccc1,-16.2%
11,c1ccc(-c2ccccn2)nc1,6.11%
12,CN=c1nc(-c2ccccc2)n(-c2ccccc2)s1,8.46%
13,O=C(c1cc(O)c(O)c([N+](=O)[O-])c1)c1ccccc1F,-12.2%
14,COc1cccc(C(=O)NCCN2CCN(c3ccc(Cl)cc3)CC2)c1,0.921%
15,CNCC[C@H](Oc1ccc(C(F)(F)F)cc1)c1ccccc1,-30.6% and 21.5%
16,N#C/C(=C\c1ccc(O)c(O)c1)C(=O)NCCCc1ccccc1,-10.2%
17,C[N+](C)(CCCCCC[N+](C)(C)CCCN1C(=O)c2cccc3cccc(c23)C1=O)CCCN1C(=O)c2cccc3cccc(c23)C1=O,0.109%
18,NCCSSCCN,-21.5%
19,COc1ccccc1N1CCN(CCCCNS(=O)(=O)c2cccc3c(N(C)C)cccc23)CC1,-7.18%
20,NCCCCC(=O)O,0.307%
21,NC(=O)C(=O)O,-1.18%
22,O=C1NC(O)=NC1(c1ccccc1)c1ccccc1,-6.76%
23,NC[C@@H]1O[C@H](C23CC4CC(CC(C4)C2)C3)Cc2c1ccc(O)c2O,0.327%
24,CN1CCc2cc(NC(=O)Nc3cccnc3)ccc21,4.31%
25,Cc1ccc(O)c(N=Nc2ccccc2)n1,-4.23%
26,O=c1[nH]c2cc(Cl)c(Cl)cc2[nH]c1=O,-0.584%
